HSF-1 act: increases HSF-1 driven luciferase reporter signal; NIH3T3-HGL HSF-1 luciferase reporter, MG132, 8 h; 100% = twice DMSO control signal; activation, % at 9 µM; 300,000 compounds, 1.7% hits; AID 504408;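 active means mean replicate activation of at least 50% with a set share of replicates each reaching 50%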;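 further: 0% = median of the neutral control wells and 100% = twice that signal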
Hsp70 activator: switches on Hsp70 transcription; AID 1203; activation, % at 10 µM; HeLa Hsp70 promoter luciferase reporter, luminescence; scaled: vehicle 0, proteasome-inhibitor control 100%; 200,000 compounds, 0.04% hits;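 active means activation above the mean across all tested compounds plus 3 SD, cutoff set per campaign, cut at about 5.5% in these data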;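 further: 100% = MG132 at 30 µM as the positive control and 0% = DMSO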
S1P4 antag: human S1P4 receptor antagonism; O95977; S1P4-expressing cells, antagonist mode, reporter read-out; inhibition, % at 4.98 µM; 220,000 compounds, 0.26% hits; AID 1510; in the data active means inhibition above about 29%;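 further: 0% = wells stimulated with agonist and 100% = vehicle wells without agonist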
Target sequence (O95977 whole entry, looked up): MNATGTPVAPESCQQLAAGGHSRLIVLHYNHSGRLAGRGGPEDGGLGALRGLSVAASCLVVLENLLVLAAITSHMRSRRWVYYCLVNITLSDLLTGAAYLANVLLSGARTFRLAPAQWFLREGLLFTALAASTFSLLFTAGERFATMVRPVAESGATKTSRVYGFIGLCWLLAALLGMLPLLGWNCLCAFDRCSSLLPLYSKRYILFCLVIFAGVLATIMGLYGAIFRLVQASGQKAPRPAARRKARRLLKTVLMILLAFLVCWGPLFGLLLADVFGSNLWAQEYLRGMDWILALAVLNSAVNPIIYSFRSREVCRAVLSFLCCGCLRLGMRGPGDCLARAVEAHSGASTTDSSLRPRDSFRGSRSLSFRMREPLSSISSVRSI
S1P4 ag: agonists of human S1P4 receptor; S1P4-expressing cell line, agonist reporter assay; AID 1509; 220,000 compounds, 0.35% hits; O95977; activation, % at 4.98 µM; in the data active means activation above about 11%;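 further: 0% = DMSO vehicle and 100% = reference agonist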
HSF1 inh: HSF1 inhibition; 300,000 compounds, 0.77% hits; AID 2098; activity change, negative = inhibition, % at 7.5 µM (by protocol); NIH3T3-HGL HSE-luciferase, MG132-induced, luminescence 8 h; hits give low values;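 active means more than half of replicate wells show activity change below -50%, luminescence cut by over half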;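 further: luciferase reports HSF-1 transcriptional activity via heat shock element; 0% = median of DMSO wells and -100% = zero luminescence signal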
S1P3 antagonist: S1P3 (human) receptor antagonism. 170,000 compounds, 0.27% hits. inhibition, % at 4.98 µM. CHO S1P3 NFAT-BLA reporter, FRET fluorescence, antagonist mode;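 active means inhibition above the plate cutoff, the mean inhibition of test wells on that plate plus 3 SD, cut at about 28% in these data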;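 further: cells challenged with S1P at its EC80 of 0.8 µM; blue over green emission ratio from cleaved BLA substrate after 4 h stimulation; 0% = S1P-stimulated wells and 100% = unstimulated DMSO-only wells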
An asterisk follows results filed as active. Hits are enriched below; roughly 2.9% of the tested compounds scored in any of these assays.

For COc1ccc(-c2c(C)nn3c(NC4CCCC4)cc(C)nc23)cc1OC the results were HSF-1 act 62* and HSF1 inh 27.
`O=C1C2C3C=CC(C3)C2C(=O)N1CCCCCCN1C(=O)C2C3C=CC(C3)C2C1=O` (stereo unspecified) gave Hsp70 activator 0, S1P4 antag -9, S1P4 ag -1 and S1P3 antagonist -22.
Screening CCc1ccccc1N/C(=N\S(=O)(=O)c1ccccc1)C(F)(F)F returned HSF-1 act 12, Hsp70 activator -1, S1P4 antag -15, S1P4 ag 0, HSF1 inh 0 and S1P3 antagonist -2.
N#C/C(=C\c1cn(Cc2ccccc2)c2ccccc12)C(=O)NCc1ccco1 was read as HSF-1 act 75*, Hsp70 activator 0, S1P4 antag -2, S1P4 ag 0, HSF1 inh 42 and S1P3 antagonist -9.
O=C(Oc1oc(-c2ccco2)nc1C=Nc1ccccc1)c1ccoc1 was read as HSF-1 act -86, Hsp70 activator 0, S1P4 antag -9, S1P4 ag 0 and HSF1 inh -81*.
`CNC(=O)NC(=S)NC(=O)c1ccccc1Cl` gave HSF-1 act -80, Hsp70 activator 0, S1P4 antag -17, S1P4 ag 1, HSF1 inh -76* and S1P3 antagonist -11.
CCCc1cnc(N2CCN(C(=O)c3c(-c4ccccc4)noc3C)CC2)nc1 was read as HSF-1 act -41, S1P4 antag 10, S1P4 ag 1, HSF1 inh -24 and S1P3 antagonist -11.
Screening Cc1ccc(C(=O)c2ccccc2C(=O)OCC(=O)NCCc2ccc(Cl)cc2Cl)cc1 returned HSF-1 act 54*, Hsp70 activator 0, S1P4 antag -22, S1P4 ag 0, HSF1 inh 31 and S1P3 antagonist -5.
Screening CN=c1scc(-c2ccccc2F)n1/N=C/c1ccc(O)c(O)c1O returned HSF-1 act -69, Hsp70 activator 0, S1P4 antag -14, S1P4 ag 3, HSF1 inh -65* and S1P3 antagonist -7.
Screening COc1ccc2nc(COC(=O)c3cccs3)c(C(C)=O)[n+]([O-])c2c1 returned HSF-1 act -63, S1P4 antag -22, S1P4 ag 1, HSF1 inh -54* and S1P3 antagonist -10.
Screening COc1ccc(-c2nnc(-c3ccc(C)cc3)o2)cc1 returned HSF-1 act 53* and HSF1 inh 23.
Screening O=C(/C=N/NC(=O)c1ccccc1Br)c1ccccc1 returned HSF-1 act 59*, Hsp70 activator 0, S1P4 antag 0, S1P4 ag -1, HSF1 inh 12 and S1P3 antagonist -9.
`CC(C)c1ccc(S(=O)(=O)c2cn(Cc3ccc(F)cc3)c3cc4c(cc3c2=O)OCO4)cc1` gave HSF-1 act -31, Hsp70 activator 0, S1P4 antag -13, S1P4 ag -1, HSF1 inh -16 and S1P3 antagonist 5.
`O=C(c1cccs1)N1CCN(c2cc(Cl)ccc2Cl)CC1` gave HSF-1 act -4 and HSF1 inh 2.
Cc1ccccc1-c1nc(CN2CCC(C(=O)NC3CCCCC3)CC2)c(C)o1 was read as HSF-1 act -26 and HSF1 inh -1.
`COc1cc(/C=C2\SC(=S)N(Nc3ncc(C(F)(F)F)cc3Cl)C2=O)ccc1O` gave HSF-1 act 72*, Hsp70 activator 0, S1P4 antag 13, S1P4 ag 0 and HSF1 inh 66.
CC(C)CNS(=O)(=O)c1ccc(CCC(=O)N2CCOCC2)cc1 was read as HSF-1 act -80, Hsp70 activator 0, S1P4 antag -1, S1P4 ag 2, HSF1 inh -73* and S1P3 antagonist -55.
CC(=O)Nc1ccc(NC(=O)COC(=O)[C@@H](NC(=O)c2ccc(F)cc2)C(C)C)cc1 was read as HSF-1 act 62*, Hsp70 activator 0, S1P4 antag -9, S1P4 ag 3, HSF1 inh 17 and S1P3 antagonist 6.
Cc1ccc(S(=O)(=O)NC2CCCC(C(=O)O)C2)cc1 (stereo unspecified) was read as HSF-1 act 13, Hsp70 activator 0, S1P4 antag -13, S1P4 ag -1, HSF1 inh -5 and S1P3 antagonist -1.
O=C(O)c1ccc(-n2cc(C(=O)c3ccccc3O)cn2)cc1 was read as HSF-1 act -1 and HSF1 inh -3.
Screening CC(=O)c1cccc(N(CC(=O)Nc2ccc(F)cc2F)S(C)(=O)=O)c1 returned HSF-1 act 55*, Hsp70 activator 0, S1P4 antag -3, S1P4 ag 0 and HSF1 inh 10.
